PLK1 PBD inh: inhibitors of human PLK1 polo-box domain binding; AID 720504; Potency, µM, without a hit: max response, negative = inhibition, usual class: inhibitors; 360,000 tested, 2.8% active; Plk1 PBD binding of FITC phosphopeptide, fluorescence polarization; also: potency is read from the fitted curve at half-maximal effect; series mostly up to about 57 µM; % is scaled to controls: 0 for no effect and ±100 for the full control effect; nearly all actives have a fitted effect of over 65% in size
Target sequence (P53350 whole entry, looked up, the tested form may be a part): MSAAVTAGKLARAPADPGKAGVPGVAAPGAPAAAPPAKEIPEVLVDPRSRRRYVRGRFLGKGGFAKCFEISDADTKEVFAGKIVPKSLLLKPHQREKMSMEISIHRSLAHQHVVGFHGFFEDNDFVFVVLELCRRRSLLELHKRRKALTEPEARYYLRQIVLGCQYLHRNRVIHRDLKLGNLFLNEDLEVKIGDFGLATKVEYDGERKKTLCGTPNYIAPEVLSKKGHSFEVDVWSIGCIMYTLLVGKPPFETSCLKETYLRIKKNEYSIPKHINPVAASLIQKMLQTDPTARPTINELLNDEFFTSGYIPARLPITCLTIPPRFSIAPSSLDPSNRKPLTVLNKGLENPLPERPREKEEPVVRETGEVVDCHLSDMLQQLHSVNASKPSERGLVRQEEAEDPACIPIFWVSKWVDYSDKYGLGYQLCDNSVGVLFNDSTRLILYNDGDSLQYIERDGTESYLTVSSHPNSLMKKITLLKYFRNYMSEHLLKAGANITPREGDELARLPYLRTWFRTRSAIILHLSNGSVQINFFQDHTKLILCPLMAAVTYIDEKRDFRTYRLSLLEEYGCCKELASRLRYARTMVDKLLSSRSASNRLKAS
JMJD2A Tudor: JMJD2A Tudor domain (human) inhibition; AID 504339; 390,000 tested, 4.4% active; Potency, µM (top dose mostly 114 µM), inactives show at the top dose activity change, negative = inhibition, actives largely listed as inhibitors; O75164; AlphaScreen JMJD2A-Tudor / H3K4me3 peptide binding; also: potency is read from the fitted curve at half-maximal effect; % is scaled to controls: 0 for no effect and ±100 for the full control effect; nearly all actives have a fitted effect of over 50% in size
G9a block: blocks human histone lysine methyltransferase G9a; Q96KQ7; G9a H3K9 monomethylation, AlphaScreen, 2 h; Potency, µM (top dose mostly 102 µM), for the others: top-dose activity, negative = inhibition, most hits filed as inhibitors; 350,000 tested, 8.8% active; AID 504332; also: potency is read from the fitted curve at half-maximal effect; % is scaled to controls: 0 for no effect and ±100 for the full control effect; nearly all actives have a fitted effect of over 75% in size
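Enzyme 20 nM + cpd, 15 min RT; add b-H3K9 pep 500 nM / SAM 20 uM; 2 h RT; anti-H3K9me1 Ab 0.5 ug/mL + SA donor / anti-rabbit acceptor beads 20 ug/mL each, 10 min; AlphaScreen read.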
BAZ2B inh: BAZ2B (human) inhibition; 360,000 tested, 4.4% active; Potency, µM (titrated, usually from 114 µM), without a hit: top-dose activity change, negative = inhibition, usual class: inhibitors; Q9UIF8; AID 504333; AlphaScreen BAZ2B-H3K14Ac peptide displacement; also: potency is read from the fitted curve at half-maximal effect; % is scaled to controls: 0 for no effect and ±100 for the full control effect; nearly all actives have a fitted effect of over 60% in size
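Compounds, titrated to a top concentration of 110 uM, were incubated 30 min at room temperature with preformed BAZ2B/acetyl-K14 H3 peptide complex (50 nM each). Proximity signal was measured by AlphaScreen after 20 min with beads.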
PI5P4K alpha inh: inhibitors of human PI5P4K alpha | PI5P4Kalpha enzyme, ADP-Glo luminescence, 60 min; active compounds read low | max response, % | 330,000 tested, 1.2% active | AID 652105; active = max response of -50% or lower; inconclusive = between -30% and -50%; inactive = -30% or higher; also: value at the top dose of about 77 µM; % is scaled to controls: 0 for no effect and ±100 for the full control effect
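Luminescence from ADP-Glo served as readout of PI5P4Kalpha activity in a qHTS format. Reaction: enzyme, substrate, compound, ATP at 5 microM final, 60 min at RT.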
HP1b binding inh: inhibitors of HP1-beta chromodomain binding to methylated histone tails. P83916. 390,000 tested, 0.56% active. AID 540317. AlphaScreen HP1-beta / biotin-H3K9me3 peptide binding. Potency, µM (titrated, usually from 114 µM), for inactives: at the top dose activity change, negative = inhibition, most hits filed as inhibitors; also: potency is read from the fitted curve at half-maximal effect; nearly all actives have a fitted effect of over 70% in size
Target sequence (P83916 whole entry, looked up): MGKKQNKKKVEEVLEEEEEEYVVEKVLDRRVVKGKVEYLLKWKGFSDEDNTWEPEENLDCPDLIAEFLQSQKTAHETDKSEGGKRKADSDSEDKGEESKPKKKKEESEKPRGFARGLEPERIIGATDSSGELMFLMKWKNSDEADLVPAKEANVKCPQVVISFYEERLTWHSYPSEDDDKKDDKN
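AlphaScreen: HP1-beta (50 nM) preformed 30 min with biotin-H3(1-18)K9me3 peptide (50 nM) in PBS pH 7.4, 0.01% Tween-20. Compound added for 30 min at RT, then streptavidin donor/nickel chelate acceptor beads (10 ug/mL) for 30 min.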
An asterisk follows results filed as active; [ ] = remark or other dose. Shown are actives, neighbours in structure and some others; about 12% of the full set was active somewhere. Unless noted, calls follow the shape of the dose curve; as a rule, active = well fitted curve in the direction sought with a large enough effect; inconclusive = small, poorly fitted or top-dose-only effect, or another doubt; inactive = no such curve, though single readings can be large; an effect the other way counts as inactive or inconclusive.

What do the screens show for `COc1cccc(-c2cnc3c(NC=O)cc(-c4cccc(NC(C)=O)c4)cn23)c1`?
PLK1 PBD inh: -12.8%; PI5P4K alpha inh: -77.0*

How did Cc1cccc(NC(=S)NN2CCOCC2)c1C do in these assays?
PLK1 PBD inh: -5.3%; JMJD2A Tudor: -10.2%[57.1 µM]; G9a block: 28.1%[59 µM]; BAZ2B inh: -3.6%; PI5P4K alpha inh: 1.8; HP1b binding inh: 63.5%

Results for NC(=O)c1ccc(NC(=O)CSC2=Nc3ccccc3C3CC=NN23)cc1 (centres undefined) ?
PLK1 PBD inh: -24.9%; JMJD2A Tudor: -8.2%; G9a block: 12.6µM*; BAZ2B inh: 6.0%; PI5P4K alpha inh: -1.6; HP1b binding inh: 30.2%

How did C#CCOCCOCCOCCNc1nc(N2CCN(C(=O)CCCCCCCCCCNC(=O)[C@@H](CCC(=O)O)n3cc(CCCCCN)nn3)CC2)nc(N2CCN(C(=O)CCCCCCCCCCNC(=O)[C@H]([C@@H](C)CC)n3cc(CCCCCN)nn3)CC2)n1 do in these assays?
PLK1 PBD inh: 1.0%; JMJD2A Tudor: inconclusive; G9a block: 11.3%[2.33 µM]; BAZ2B inh: 56.2µM*; PI5P4K alpha inh: inconclusive; HP1b binding inh: 0.5%

What do the screens show for `COc1ccccc1CNc1ccc2c(c1)CCC2`?
PLK1 PBD inh: -0.3%; JMJD2A Tudor: inconclusive; G9a block: -9.5%[0.501 µM]; BAZ2B inh: -9.7%; PI5P4K alpha inh: 0.2; HP1b binding inh: 9.6%

How did COC(=O)c1sc2cccc(F)c2c1S(=O)(=O)Nc1cc(OC)cc(OC)c1 do in these assays?
JMJD2A Tudor: -25.0%; G9a block: 0.4%[59 µM]; BAZ2B inh: -25.1%; HP1b binding inh: 61.6%

Results for Cc1ccc(C(OCC(O)CNC(CO)C(O)c2ccc([N+](=O)[O-])cc2)c2ccccc2)cc1 (centres undefined) ?
PLK1 PBD inh: -5.2%; JMJD2A Tudor: 39.8µM*; G9a block: 12.6µM*; BAZ2B inh: 50.1µM*; PI5P4K alpha inh: 7.3; HP1b binding inh: inconclusive

What do the screens show for `CCOC(=O)c1c(NC(=O)COc2ccc(C(C)(C)C)cc2)sc2c1CCCC2`?
JMJD2A Tudor: -19.6%; G9a block: inconclusive; BAZ2B inh: -15.5%; HP1b binding inh: 7.5%

What do the screens show for `COc1ccc(Nc2oc(/C=C/c3ccc(OC)c(OC)c3)nc2C#N)cc1`?
JMJD2A Tudor: -21.4%; G9a block: -52.9%[59 µM]; BAZ2B inh: -26.1%; HP1b binding inh: 35.7%

What do the screens show for `O=C(c1ccc2c(c1)OCO2)n1nnc2ccccc21`?
G9a block: 44.7µM*; BAZ2B inh: -16.9%

What do the screens show for `Cc1ccc2occ(CN3CCN(c4ccccc4)CC3)c(=O)c2c1`?
PLK1 PBD inh: -10.7%; JMJD2A Tudor: inconclusive; G9a block: -5.1%[12.7 µM]; BAZ2B inh: -29.8%; HP1b binding inh: -9.2%

How did O=C(NCc1ccc2[nH]c3c(c2c1)CCCC3)N1CCOCC1 do in these assays?
G9a block: inconclusive; BAZ2B inh: -0.8%

What do the screens show for `C/C(=N\NC(=O)c1cc(C)nc2ccccc12)c1cccs1`?
PLK1 PBD inh: -8.0%; JMJD2A Tudor: -11.9%; G9a block: -4.5%; BAZ2B inh: -2.6%; PI5P4K alpha inh: 0.3; HP1b binding inh: 24.9%

How did Cc1cc(C)c2[nH]c(=S)cc(C)c2c1 do in these assays?
PLK1 PBD inh: inconclusive; JMJD2A Tudor: -3.1%[57.1 µM]; G9a block: 3.55µM*; BAZ2B inh: -7.5%; PI5P4K alpha inh: -4.6; HP1b binding inh: 11.3%

How did Cc1noc(C)c1C(=O)N1CCC2(CCCN(Cc3ccc(C#N)cc3)C2)CC1 do in these assays?
G9a block: 4.8%[12.7 µM]

Results for COc1ccc(NC(=S)NNC(=O)c2ccccc2OC(F)F)cc1 ?
PLK1 PBD inh: -10.5%; JMJD2A Tudor: -20.3%; G9a block: inconclusive; BAZ2B inh: 0.4%; HP1b binding inh: 4.9%

Results for CC(C)CC(=O)NC(=S)Nc1ccccc1F ?
PLK1 PBD inh: -8.1%; JMJD2A Tudor: -6.4%; G9a block: -3.5%[59 µM]; BAZ2B inh: 7.3%; PI5P4K alpha inh: 0.3; HP1b binding inh: 20.1%

What do the screens show for `Cc1cc([N+](=O)[O-])nn1CC(=O)N/N=C/c1ccc(O)cc1O`?
PLK1 PBD inh: 1.4%; JMJD2A Tudor: inconclusive; G9a block: 9.6%; BAZ2B inh: 89.1µM*; PI5P4K alpha inh: -6.4; HP1b binding inh: 50.3%

Results for Cc1c(C(=O)O)sc(S(=O)(=O)N2CCN(C(=O)CC(C)c3ccccc3)CC2)c1C(=O)O (centres undefined) ?
PLK1 PBD inh: -0.8%; JMJD2A Tudor: -21.8%; PI5P4K alpha inh: -6.7; HP1b binding inh: 39.9%

What do the screens show for `COc1ccc(/C=C2/SC(=O)NC2=O)cc1`?
PLK1 PBD inh: -0.5%; JMJD2A Tudor: -10.4%; G9a block: 79.4µM*; BAZ2B inh: -34.5%; PI5P4K alpha inh: inconclusive; HP1b binding inh: 34.6%

What do the screens show for `O=C(Nc1cccnc1)c1cccc(NC(=O)c2ccco2)c1`?
PLK1 PBD inh: -1.2%; JMJD2A Tudor: -1.4%; G9a block: 39.8µM*; BAZ2B inh: 4.8%; PI5P4K alpha inh: -7.7; HP1b binding inh: 25.7%

What do the screens show for `Cc1cc(C)n(-c2nc3ccccc3nc2Nc2ccc(Cl)c(Cl)c2)n1`?
JMJD2A Tudor: 34.2%; G9a block: 31.2%[59 µM]; BAZ2B inh: 20.4%; HP1b binding inh: 31.9%

Results for CCCCNC(=O)CCC(=O)N1CCN(C(c2ccccc2)c2ccccc2)CC1 ?
PLK1 PBD inh: -0.2%; JMJD2A Tudor: -0.7%; G9a block: 2.3%; BAZ2B inh: 79.4µM*; PI5P4K alpha inh: 4.0; HP1b binding inh: 68.7%

How did Cc1cc(Br)ccc1OCCCCNC(C)(C)C do in these assays?
PLK1 PBD inh: 26.7µM*; JMJD2A Tudor: 28.2µM*; BAZ2B inh: 50.1µM*; PI5P4K alpha inh: -7.5; HP1b binding inh: 10.6%

What do the screens show for `COc1ccc(OCCCC(=O)Nc2cc(Cl)ccc2-n2cncn2)cc1`?
PLK1 PBD inh: -2.3%; JMJD2A Tudor: -13.8%; G9a block: 44.7µM*; BAZ2B inh: 7.5%; PI5P4K alpha inh: -0.9; HP1b binding inh: 3.8%

How did CCCCc1cc(=O)oc2c(C)c(OCC(=O)N3CCCC3)ccc12 do in these assays?
PLK1 PBD inh: -3.9%; JMJD2A Tudor: -8.3%; BAZ2B inh: -0.1%; PI5P4K alpha inh: 3.8; HP1b binding inh: 16.9%

Results for COC(=O)c1ccc(C2CC(=O)Nc3c2c(C)nn3-c2nc(C)cc(C)n2)cc1 (centres undefined) ?
JMJD2A Tudor: -12.3%; G9a block: -0.7%[59 µM]; BAZ2B inh: -12.2%; HP1b binding inh: 36.5%

Source: PubChem BioAssay (National Center for Advancing Translational Sciences (NCATS))
